The text below walks through data of PubChem BioAssay (Tox21).

Test [1] in a line: qHTS assay for small molecule agonists of the p53 signaling pathway (AID 651631; calls by dose curve; note: nearly all actives have a fitted effect of over 15% in size; note: potency is the fitted concentration of half-maximal effect). Put shortly:
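HCT-116 cells carrying a stable p53 response element–beta-lactamase reporter were plated, rested 5 h at 37 °C, then exposed to compound in DMSO for 16 h at 37 °C; reporter activity was read as FRET substrate fluorescence after 2 h at room temperature.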
(qHTS replaces the single test concentration by a dilution series.)

Test [2] can be described thus: qHTS assay for small molecules that induce genotoxicity in human embryonic kidney cells expressing luciferase-tagged ATAD5 (AID 651632). Note: nearly all actives have a fitted effect of over 15% in size. A digest of the protocol: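 Luminescence read-out: after 16 hr compound exposure at 37C, ATAD5-luciferase HEK293T cells received Amplite, 30 min RT, then CCD imaging. A rise in signal marks genotoxic stress.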
The nature of test [3]: qHTS assay for small molecule agonists of the p53 signaling pathway - cell viability (AID 651633; calls by dose curve; note: nearly all actives have a fitted effect of over 30% in size). Put shortly:
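p53RE-bla cells, seeded at 4,000 per well and rested 5 h at 37 C/5% CO2, received compounds in DMSO for 16 h at 37 C. CellTiter-Glo was then added, and luminescence was read after 30 min at room temperature to gauge cytotoxicity.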

Test [4] in a line: qHTS assay for small molecules that induce genotoxicity in human embryonic kidney cells expressing luciferase-tagged ATAD5 - cell viability (AID 651634; calls by dose curve; note: nearly all actives have a fitted effect of over 25% in size). Put shortly:
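HEK293T ATAD5-luc cells, 2,000/well; compound 15.5 hr, 37C/5% CO2; CellTiter-Fluor 30 min, 37C; fluorescence read.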

Test [5] in a line: qHTS assay for small molecule disruptors of the mitochondrial membrane potential - cell viability (AID 720634; calls by dose curve;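 note: human HepG2 liver cancer cells; nearly all actives have a fitted effect of over 20% in size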). A digest of the protocol:
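Luminescence from CellTiter-Glo (ATP content) gave viability in HepG2 cells, read in the same wells as the MMP dye assay after 1 hr compound exposure at 37 C.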

Test [6] in a line: qHTS assay for small molecule disruptors of the mitochondrial membrane potential (AID 720635). A digest of the protocol: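 HepG2 cells (2,000/well) attached overnight at 37C, then took compound for 1 hr at 37C, 5% CO2. Mito-MPS dye was added for 30 min; fluorescence was read at 490/535 nm (monomers) and 540/590 nm (aggregates).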
Test [7] can be described thus: qHTS assay to test for compound auto fluorescence at 590 nm (red) in HepG2 cells (AID 720674). Put shortly:
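Intrinsic compound fluorescence in the red window (Ex/Em 540/590 nm) is measured in attached HepG2 cells exposed for 1 hr, DMSO vehicle as baseline, benchmarked to Rose Bengal sodium.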

Test [8] is described as follows: qHTS assay to test for compound auto fluorescence at 535 nm (green) in HepG2 cells (AID 720675).
Test [9] can be described thus: qHTS assay to test for compound auto fluorescence at 460 nm (blue) in HEK293 cells (AID 720678). A digest of the protocol: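 Measured: blue fluorescence (Ex 405/Em 460 nm) of compound-treated HEK293 cells, incubated overnight at 37C with 5% CO2 and scaled to triamterene equivalents.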
Test [10] is described as follows: qHTS assay to test for compound auto fluorescence at 590 nm (red) in HEK293 cells (AID 720679). Put shortly: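 Using HEK293 cells at 2,000 per well, the screen added 23 nL of each compound after cell attachment and incubated overnight (37C, 5% CO2). The plate reader then captured red-label fluorescence, Ex/Em 540/590nm.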
Test [11] in a line: qHTS assay to test for compound auto fluorescence at 535 nm (green) in HEK293 cells (AID 720680).
Test [12] in a line: qHTS assay to test for compound auto fluorescence at 460 nm (blue) in HEK293 cell free culture (AID 720681). A digest of the protocol:
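Test compounds were pinned into cell-free culture medium (DMEM with 10% FBS) and fluorescence was read directly at Ex/Em 405/460 nm. Signals were expressed as fluorescence equivalents of triamterene, with DMSO vehicle as control.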

Test [13] can be described thus: qHTS assay to test for compound auto fluorescence at 535 nm (green) in HEK293 cell free culture (AID 720682). Put shortly:
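Read-out: 485/535 nm fluorescence intensity, calibrated against fluorescein. Medium only (DMEM + 10% FBS, no cells); test compound or DMSO vehicle added by pintool before plate reading.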

Test [14] can be described thus: qHTS assay to test for compound auto fluorescence at 590 nm (red) in HEK293 cell free culture (AID 720683). Put shortly: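 Tox21 10K library compounds were pinned into cell-free DMEM with 10% FBS and fluorescence was read at excitation 540 nm. Activity is expressed as Rose Bengal sodium equivalency.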
A short description of test [15]: qHTS assay to test for compound auto fluorescence at 590 nm (red) in HepG2 cell free culture (AID 720684). Put shortly: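 Readout: intrinsic compound fluorescence at 590 nm emission after 540 nm excitation, scaled to Rose Bengal sodium. Matrix was cell-free MEM with 10% FBS; DMSO vehicle wells served as control.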
The nature of test [16]: qHTS assay to test for compound auto fluorescence at 460 nm (blue) in HepG2 cell free culture (AID 720685). Put shortly:
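Cell-free plates of MEM plus 10% FBS received 23 nL compound or DMSO vehicle; blue-channel (405/460 nm) intensity scored against triamterene as reference fluorophore.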

A short description of test [17]: qHTS assay to test for compound auto fluorescence at 535 nm (green) in HepG2 cell free culture (AID 720686).
Test [18] is described as follows: qHTS assay to test for compound auto fluorescence at 460 nm (blue) in HepG2 cells (AID 720687). Put shortly:
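Cells (2,000/well in MEM with 10% FBS) attached overnight at 37 C, then were exposed to compound or DMSO for 1 hr at 37 C, 5% CO2. Fluorescence read at Ex/Em 405/460 nm, expressed as triamterene-equivalent signal.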

Test [19] has as its target Glucocorticoid receptor (Homo sapiens) (UniProt P04150). Put plainly: qHTS assay to identify small molecule agonists of the glucocorticoid receptor (GR) signaling pathway (AID 720691; active = well fitted activation curve with a large enough effect in the signal ratio in the repeat runs, not every such curve was filed as active; inconclusive = weak or mixed curves, or effect the other way; inactive = no such curve, though single readings can be large or run the other way; the % refers to the signal ratio; note: potency is the fitted concentration of half-maximal effect). As to conditions: GR-bla HeLa, beta-lactamase reporter ratio, 18 h; activation: at 62.4 µM (top of the series). Put shortly: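 HeLa GR-bla reporter line; cells pre-incubated 4 h, compound in DMSO 18 h at 37 C; LiveBLAzer B/G FRET substrate 2 h RT; fluorescence intensity read-out.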

Test [20] shares this target. Put plainly: qHTS assay to identify small molecule antagonists of the glucocorticoid receptor (GR) signaling pathway (AID 720692; active = well fitted inhibition curve with a large enough effect in the signal ratio in the repeat runs, not every such curve was filed as active; inconclusive = weak or mixed curves, or effect the other way; inactive = no such curve, though single readings can be large or run the other way; the % refers to the signal ratio). Put shortly: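 Read-out: beta-lactamase FRET substrate fluorescence, 2 h at room temperature, in HeLa cells stably carrying a GRE-driven bla reporter. Compounds were co-incubated with 5 nM dexamethasone agonist (final) for 18 h at 37 C.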

Values joined by “and” are separate entries in the source; they are usually repeats but may differ in a detail not shown here. Equal entries are not always repeated. More than one record can exist for a structure, and the calls need not agree. Active and inactive are the calls of the source. Unless noted, calls come from the whole dose curve; as a rule, active = well fitted curve in the direction sought with a large enough effect in the repeat runs; inconclusive = weak or mixed curves; inactive = no such curve, though single readings can be large; an effect the other way counts as inactive or inconclusive.

Chain of Glucocorticoid receptor (Homo sapiens) (P04150 whole entry, looked up): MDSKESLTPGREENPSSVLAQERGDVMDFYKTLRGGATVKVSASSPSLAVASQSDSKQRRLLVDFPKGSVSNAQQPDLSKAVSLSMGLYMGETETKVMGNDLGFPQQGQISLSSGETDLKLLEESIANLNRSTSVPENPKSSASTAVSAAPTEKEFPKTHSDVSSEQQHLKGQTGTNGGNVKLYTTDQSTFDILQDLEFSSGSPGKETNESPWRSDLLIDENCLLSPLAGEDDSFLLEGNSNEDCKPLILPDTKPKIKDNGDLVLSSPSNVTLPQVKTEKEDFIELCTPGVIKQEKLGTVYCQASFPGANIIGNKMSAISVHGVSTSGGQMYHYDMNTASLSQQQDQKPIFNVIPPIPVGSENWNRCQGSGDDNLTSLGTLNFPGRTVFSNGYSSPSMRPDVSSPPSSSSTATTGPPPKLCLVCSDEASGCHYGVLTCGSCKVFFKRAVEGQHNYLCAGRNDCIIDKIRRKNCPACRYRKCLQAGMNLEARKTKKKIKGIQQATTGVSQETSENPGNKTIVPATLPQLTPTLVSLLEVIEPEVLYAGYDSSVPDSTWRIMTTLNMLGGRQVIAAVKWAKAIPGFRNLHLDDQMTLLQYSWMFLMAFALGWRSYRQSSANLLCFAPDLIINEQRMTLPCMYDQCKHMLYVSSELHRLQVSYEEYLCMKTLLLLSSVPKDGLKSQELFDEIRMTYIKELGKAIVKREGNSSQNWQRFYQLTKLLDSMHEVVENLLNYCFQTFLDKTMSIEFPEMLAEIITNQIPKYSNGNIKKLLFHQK

Take `CCCCCN=C(N)N/N=C/c1c[nH]c2ccc(OC)cc12`: the Potency result in test [1], in test [2], in test [3], in [4], in test [5] and in test [6] was “inactive” in each case. Further, the Potency result in test [8], in [9], in test [12], in test [16], in test [17] and in test [18] was “inactive” in each case. Further, the Potency result in test [19] and in test [20] was “inactive” throughout. For the same compound, the compound was called inactive in test [7], in test [10], in [11], in [13], in test [14] and in [15].

For the compound `CC1CCCCN1CCCOC(=O)c1ccccc1` (centres undefined), the Potency result in test [1], in test [2], in [3], in [4], in test [5] and in test [6] was “inactive” in each case. Further, the Potency result in [8], in test [9], in test [12], in test [16], in test [17] and in test [18] was “inactive” each time. The Potency result in test [19] and in test [20] was “inactive” throughout. The compound was called inactive in [7], in test [10], in test [11], in [13], in test [14] and in test [15].

Turning to `C=CCN1C(=O)C(CC(C)C)NC1=S` (centres undefined), the Potency result in [1], in test [2], in test [3], in [4], in test [5] and in test [6] was “inactive” throughout. The Potency result in [8], in [9], in test [12], in test [16], in test [17] and in test [18] was “inactive” throughout. Besides, the Potency result in test [19] and in test [20] was “inactive” in each case. Also, the result in [7], in test [10], in test [11], in [13], in test [14] and in [15] was inactive.

Consider `O=C(O)/C=C/C(=O)Nc1ccc(S(=O)(=O)Nc2nccs2)cc1`, for which the Potency entry in [1], in test [2], in test [3], in test [4], in test [5] and in [6] was “inactive” throughout. For the same compound, the Potency result in test [8], in test [9], in [12], in test [16], in [17] and in [18] was “inactive” each time. Besides, the Potency entry in [19] and in [20] was “inactive” in each case. Moreover, the result in test [7], in test [10], in test [11], in test [13], in test [14] and in [15] was inactive.

In the case of `Cc1c(N)nc([C@H](CC(N)=O)NC[C@H](N)C(N)=O)nc1C(=O)N[C@H](C(=O)N[C@H](C)[C@@H](O)[C@H](C)C(=O)N[C@H](C(=O)NCCc1nc(-c2nc(C(=O)NCCCCN=C(N)N)cs2)cs1)[C@@H](C)O)[C@@H](O[C@@H]1O[C@@H](CO)[C@@H](O)[C@H](O)[C@@H]1O[C@H]1O[C@H](CO)[C@@H](O)[C@H](OC(N)=O)[C@@H]1O)c1cnc[nH]1`, the Potency in test [1] is 841 nM (active) and 66.8 nM (active); in test [19] it was 848 nM [inconclusive] (active) and inactive. The Potency result in test [2], in test [3], in [4], in test [5], in test [6] and in [8] was “inactive” throughout. For the same compound, the Potency entry in test [9], in test [12], in test [16], in [17], in test [18] and in test [20] was “inactive” throughout. Also, the call in [7], in test [10], in test [11], in [13], in [14] and in test [15] was inactive.

Turning to `CNC(=O)C[C@@H](N)C(=O)N[C@@H](C(=O)N[C@@H]1C(=O)N2[C@@H]1SC(C)(C)[C@@H]2C(=O)O)c1ccc(O)cc1`, the Potency result in test [1], in test [2], in test [3], in [4], in test [5] and in [6] was “inactive” throughout. Besides, the Potency entry in test [8], in [9], in test [12], in [16], in [17] and in test [18] was “inactive” throughout. Also, the Potency entry in test [19] was “inactive”. Further, the result in test [7], in test [10], in test [11], in test [13], in [14] and in [15] was inactive.
